The panel holds about 83,000 compounds, 20% with a hit somewhere; the sample as a whole holds those more often.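 In brief: 96-well plates, 48 h treatment, single concentration, percent growth endpoint.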 Values without a mark were called inactive. The source made the active and inactive calls.

For 40 compounds, growth results are on record in PubChem BioAssay (NCI).

The subject of this test is SW-620 colon. Nature of the test: NCI-60 one-dose screen, 48 h (100 = growth as untreated, 0 = no growth, -100 = all killed). The settings on record: 10 µM unless noted. Here is the method:
Growth inhibition of the SW-620 human tumor cell line is measured as a screen for anti-cancer activity. Cells are grown in 96 well plates and exposed to the test compound for 48 hours. Compounds are tested at a single concentration, which is 10^-5 M for most compounds. The reported endpoint is percent growth (GI% or GIPRCNT), where numbers from 0 - 100% represent growth inhibition, and numbers from -100% - 0 represent cell death. For example, a value of 40 represents 60% growth inhibition. A value of 0 means no net growth occurred over the course of the experiment. A value of -40 indicates 40% of cells at the beginning of the experiment died by the end of the experiment. A value of -100 means all cells are dead at the end of the experiment.
NCI-60 Human Tumor Cell Lines Screen was performed using the standard one-dose NCI protocol, which is described in more detail at https://dtp.cancer.gov/discovery_development/nci-60/default.htm.
Compounds with GIPRCNT values below 10 were considered active. Activity score was based on GIPRCNT using the following formula: […]
Score is 0 for GIPRCNT values of 100 or above, 50 for GIPRCNT values of 0, and 100 for GIPRCNT values of -100.
On to `Clc1ccc(N2N=C(c3cccc(Nc4ccncc4)c3)CC2c2ccc(Br)cc2)cc1` (stereo not given), for which the growth is -68.1% (active).

As to `O=S(=O)(NCCCNc1nccc(-c2c(-c3cccc(O)c3)nc3occn23)n1)c1ccc(Br)cc1`, the growth is 112%.

For `COc1ccccc1/C=C1\COc2ccc(-c3ccccc3)cc2C1=O`, the growth is 16.8%.

For `CS(=O)(=O)c1ccc(-c2cc3c(oc2=O)-c2ccccc2OC3O)cc1` (stereo not given), the growth was 97.8%.

Turning to `Clc1cc(Cl)cc(N2N=C(c3cccc(Nc4ccncc4)c3)CC2c2ccc(Br)cc2)c1` (stereo not given), the growth is -72.1% (active).

With `Cc1c2c(cc[n+]1Cc1ccccc1)c1ccc(OCC3CCCCC3)cc1n2CC1CCCCC1`, the growth was -96.6% (active).

As for `Cc1cn(-c2cc(C(=O)Nc3cccc(C#Cc4cccc5[nH]nc(N)c45)c3)cc(C(F)(F)F)c2)cn1`, the growth is 43.1%.

Turning to `COc1ccc(-c2c[nH]c(C(=O)O)c2-c2cc(OC)c3c(c2OC)OCO3)cc1`, the growth was 103%.

With `Cn1c(COC(=O)NCCN2CCOCC2)nc2c(N3CCOCC3)nc(-c3ccccc3)nc21`, the growth was -76.9% (active).

Take `CN1CCN(c2ccc3nc(-c4cc(C(C)(C)C)c(O)c(C(C)(C)C)c4)[nH]c3c2)CC1`: the growth was 14.7%.

Regarding `O=C(CSc1nc2sc3c(c2c(=O)n1Cc1ccccc1)CCCC3)N1CCN(c2ccccc2)CC1`, the growth was 102%.

On to `N#CSCC1CC(O)(c2ccccc2)C(c2ccccc2)C(c2ccc(F)cc2)O1` (stereo not given), for which the growth is -1.6% (active).

Consider `O=S(=O)(NCCNc1nccc(-c2c(-c3ccc(F)c(O)c3)nc3sccn23)n1)c1ccccc1`, for which the growth was 70.4%.

For the compound `O=S(=O)(NCCNc1nccc(-c2c(-c3cccc(F)c3)nc3occn23)n1)c1cccc2ccccc12`, the growth is 72.1%.

For `Clc1ccc(C2CC(c3cccc(Nc4ccncc4)c3)=NN2c2ccc(Cl)cc2)cc1` (stereo not given), the growth is -67.6% (active).

As to `CCOC(=O)c1c(O)cc(-c2ccccc2)cc1-c1sc(N(C)Cc2ccccc2)nc1Cl`, the growth is 96.5%.

On to `COc1cc(/C=C2\C(=O)N(Cc3ccc(Cl)cc3)c3ccccc32)cc(OC)c1OC`, for which the growth was -29.7% (active).

On to `CCNC(=O)c1[nH]cc(-c2ccc(OC)cc2)c1-c1cc(OC)cc(OC)c1`, for which the growth was 101%.

Take `CC(=O)N1N=C(c2cccc(Nc3ccncc3)c2)CC1c1ccc2c(c1)OCO2` (stereo not given): the growth was 86.2%.

`CCCNC(=O)Oc1ccc(/C(=C(\C)c2ccccc2)c2ccc(OCCN3CCCCC3)cc2)cc1`: the growth was 80.8%.

Regarding `O=C1Nc2c(ccc(Cl)c2Cl)/C1=C/c1ccc(F)cc1`, the growth was 96.4%.

Consider `c1ccc(-c2nnc(Nc3ccc4c(c3)OCCO4)o2)c(NCc2ccncc2)c1`, for which the growth was 27.9%.

For `COc1ccc(C2CC(c3cccc(Nc4ccncc4)c3)=NN2c2ccccc2)cc1` (stereo not given), the growth is -72.2% (active).

Take `N#CC1=C(N)Oc2c(ccc3ccccc23)C1c1ccc([N+](=O)[O-])cc1` (stereo not given): the growth was 55.5%.

Turning to `CC1(C)NCCC[C@]2(C)[C@H]3CC=C4[C@@H]5C[C@@](C)(CO)CC[C@]5(C)CC[C@@]4(C)[C@]3(C)CC[C@@H]12`, the growth is 74.1%.

On to `COc1ccncc1C#Cc1cncc(C(=O)Nc2ccc(CN3CCN(C)CC3)c(C(F)(F)F)c2)c1`, for which the growth is 4.42% (active).

Consider `O=C(CN1CCOCC1)Nc1ccc2ncnc(Nc3ccc(OCc4cccc(F)c4)c(Cl)c3)c2c1`, for which the growth is 109%.

As to `CN(C)c1ccc(-c2c(C#N)c(N)n3nc(N)c(C#N)c3c2C#N)cc1`, the growth is 112%.

Consider `O=C(N/N=C/c1ccc(O)c(O)c1)c1sc2ccccc2c1Cl`, for which the growth was 75.2%.

In the case of `CCCCCCOc1ccc(/C=N/Nc2cc(C)nc3ccc(Br)cc23)cc1`, the growth is -72.5% (active).

As to `CC(=O)O[C@]1(C(C)=O)CC[C@H]2[C@@H]3C=C(Cl)C4=CC(=O)CC[C@]4(C)[C@H]3CC[C@@]21C`, the growth was 115%.

`NC(=S)N/N=C(\c1ccc(Cl)cc1)C1CC1`: the growth is 72%.

`CN(C)Cc1c(-c2ccccc2)[nH]c2ccccc12`: the growth was 99.6%.

On to `CC1(C)CCCN1CCCN1c2ccccc2Sc2ccc(Cl)cc21`, for which the growth is 79.9%.

As for `CC(C)Cc1ccc(C(C)C(=O)NCc2ccc(Cn3c(=O)sn(-c4ccc(Cl)cc4)c3=O)cc2)cc1` (stereo not given), the growth was 59.8%.

As for `Clc1ccc(N2N=C(c3cccc(Nc4ccncc4)c3)CC2c2ccc3c(c2)OCO3)cc1` (stereo not given), the growth is -78.6% (active).

`COc1ccc(/C=C\c2nc3ccccc3s2)cc1OP(=O)(O)O`: the growth was 23.2%.

`O=C(/C=C/c1ccc[nH]1)c1ccc(-n2ccc(C(F)(F)F)n2)cc1`: the growth is 102%.

For `NC(=O)c1ccc[n+](CC(=O)N2CCN(c3cc4c(cc3F)c(=O)c(C(=O)O)cn4C3CC3)CC2)c1`, the growth is 6.58% (active).

On to `Cn1c(=O)c2[nH]c(CCCc3nc4c([nH]3)c(=O)n(C)c(=O)n4C)nc2n(C)c1=O`, for which the growth was 112%.
